Reference: PubChem BioAssay AID687001 (Broad Institute, 2013)
Measured potencies and affinities stand elsewhere.

What follows are molecules tested against Protein S100-A4 (Homo sapiens) (UniProt P26447) (assay: human S100A4 peptide interaction inhibition curves – biochemical, fluorescence polarization, cherry-picked hits, dose response (AID 687001;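 note: 0% = DMSO neutral control wells and -100% = TFP positive control wells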)). Settings: FP, S100A4/TAMRA-myosin IIA peptide binding; series mostly up to 11 µM; activity change, negative = inhibition: at the top concentration;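 active = signal-lowering compounds whose fitted half-maximal concentration is at or below twice the top tested dose in every run; inconclusive = runs disagree, flat 30 to 70% inhibition, or poor curve fit; inactive = the rest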.
Protein S100-A4 (Homo sapiens), sequence (P26447 whole entry, looked up): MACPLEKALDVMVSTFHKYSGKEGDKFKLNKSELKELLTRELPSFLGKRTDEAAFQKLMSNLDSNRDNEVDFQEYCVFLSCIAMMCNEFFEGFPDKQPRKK

Activity change, negative = inhibition, inactive:
O=C(NCCC1CCCCN1S(=O)(=O)c1cccs1)C(=O)Nc1ccc(F)cc1 (centres undefined) 3.97%, Cc1ccc(NC(=O)COC(=O)c2ccccc2F)cc1S(=O)(=O)N1CCCCC1 5.19%, O=C(COC(=O)/C=C/c1ccc(Br)o1)Nc1ccc2[nH]c(=O)[nH]c2c1 1.75%, Cn1c(/C(C#N)=C(\O)c2cc(Cl)sc2Cl)nc2ccccc21 -2.38%, Cc1ccc(NC(=O)CCCCCN2C(=O)[C@@H]3Cc4ccccc4CN3C2=O)cc1 -0.003%, COc1ccc(CN(C)C[C@@H]2OCCCC[C@H](C)Oc3ccc(NS(=O)(=O)c4cn(C)cn4)cc3C(=O)N([C@@H](C)CO)C[C@H]2C)cc1 4.47%, Cc1cc(F)ccc1S(=O)(=O)N1CCCOC1CNC(=O)C(=O)NCc1ccc2c(c1)OCO2 (centres undefined) -1.74%, CC1(C(=O)Nc2cnc3ccccc3c2)CCN1Cc1cc2ccccc2o1 (centres undefined) 5.98%, O=C(NC1CCCC1)N1CCCCN2[C@@H](CO)[C@@H](c3ccc(-c4cccnc4)cc3)[C@@H]2C1 3.97%, Cc1ccc(N(C)S(=O)(=O)c2cccc(C(=O)NCCCN3CCCC3=O)c2)cc1 -2.52%, C[C@@H]1CN([C@H](C)CO)C(=O)c2cc(NC(=O)Nc3ccc(C(F)(F)F)cc3)ccc2O[C@@H]1CN(C)C(=O)Nc1ccc(C(F)(F)F)cc1 0.398%, Clc1ccc(-c2nc(CSc3ccccn3)cs2)cc1 -0.314%, CCOc1cc(/C=N/NC(=O)c2ccc(N(C)S(=O)(=O)c3ccccc3)cc2)ccc1OC -6.58%, Cc1noc(C)c1NC(=O)N(C)C[C@H]1Oc2c(NC(=O)CCCCCC(=O)Nc3ccccc3N)cccc2C(=O)N([C@@H](C)CO)C[C@H]1C 7.49%, CC(C)(C)c1cc(CCC(=O)N2CCC2)cc(C(C)(C)C)c1O -0.818%, Cc1onc(-c2ccccc2Cl)c1C(=O)N1CCCC1 2.91%, O=C(CN1C(=O)CCS(=O)(=O)c2ccccc21)Nc1ccc(F)cc1 -4.04%, CCCN1[C@H](CO)[C@H](c2ccc(C3=CCCCC3)cc2)[C@@H]1CNS(C)(=O)=O 7.85%, O=C(CCc1ccccc1)Nc1sc2c(c1C(=O)O)CCCC2 -4.68%, COc1cc(OC)cc(C(=O)N2CCCc3ccccc32)c1 -4.36%, Cc1ccc(CCNC(=O)c2cc(-c3ccncc3)nc3ccc(S(=O)(=O)N4CCOCC4)cc23)cc1 2.7%, COCC#Cc1cnc2c(c1)C(=O)N([C@H](C)CO)C[C@H](C)[C@H](CN(C)C(=O)C1CCC1)O2 10%, Cc1cccc(C)c1NC(=O)C1(C)CCC(=O)N1CCOc1ccccc1 (centres undefined) -1.45%, CC(=O)N1[C@H](C(=O)N[C@H](C)c2ccccc2)[C@@H](CO)[C@@H]2Cn3c(cccc3=O)[C@@H]21 -1.68%, Cc1ccc(OCCOCCn2cnc3ccccc3c2=O)c([N+](=O)[O-])c1 3.84%, COc1ccc(Cl)cc1S(=O)(=O)n1ccnc1 -1.32%, CCOC(=O)C1(C)CCN1C(=O)c1csnn1 (centres undefined) -0.883%, O=S(=O)(Nc1ccc(N2CCCCC2)cc1)c1ccc(F)cc1 8.2%, NC1=NC(=O)C(CC(=O)c2ccc(Cl)cc2)S1 (centres undefined) 1.05%, COc1ccc(S(=O)(=O)NCC2CCCN(Cc3cccc(C(C)=O)c3)C2)cc1 (centres undefined) 10.8%, COc1ccccc1C(=O)NC(=O)COC(=O)c1ncc(Cl)c(Cl)c1Cl 12.5%, COc1ccc(-c2cc(C(=O)NCc3ccco3)c3ccccc3n2)c(OC)c1 4.31%, O=C(C[C@H]1C=C[C@H](NC(=O)c2ccc(F)cc2)[C@H](CO)O1)NCc1ccncn1 0.371%, CCCN1CCN(CCCNC(=O)C(CC)n2nc(C)c3sc4ccccc4c3c2=O)CC1 (centres undefined) 5.91%, CCCNC(=O)Nc1ccc2c(c1)C(=O)N(C)C[C@@H](OC)[C@@H](C)CN[C@@H](C)CO2 -0.641%, CCN(CC)C(=O)c1ccccc1NS(=O)(=O)c1cccs1 1.48%, O=C(NCCS(=O)(=O)NCCc1ccccc1)c1ccccc1 0.893%, CCN(CC(=O)Nc1c(F)cccc1F)C(=O)c1ccc(OC)c(S(=O)(=O)NC2CCCC2)c1 -0.888%, C=C[C@@H]1c2ccccc2N(S(=O)(=O)c2ccc(C)cc2)[C@H](c2ccccc2C(F)(F)F)C1(C#N)C#N -0.594%
